# A selection: hits, their analogues and other compounds. The true share with any hit is near 2.8%.
# SENP6 block: inhibitors of human SENP6 protease. Recombinant SENP6 catalytic domain, aminoluciferin luminescence. inhibition, % at 10 µM. 330,000 tested, 1.8% active;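 active = inhibition above about 50% at the single tested dose, limit read from the data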;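 note: plate controls were DMSO wells with enzyme for no effect and DMSO wells lacking enzyme for full effect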
# SENP8 block-1: inhibitors of human SENP8 protease; Q96LD8; recombinant SENP8, Nedd8 substrate fluorescence; inhibition, % at 20 µM; 360,000 tested, 0.64% active; AID 602440; in the data active = inhibition mostly above about 40%, no sharp cut-off; inactive = mostly below about 27%
# SENP8 block-2: blocks the human protease SENP8; Q96LD8; purified SENP8, Z-RLRGG-aminoluciferin cleavage, luminescence; inhibition, % at 10 µM; 330,000 tested, 1.2% active; AID 2540; in the data active = inhibition above about 50%
# SENP7 block: blocks the human protease SENP7. inhibition, % at 5 µM. recombinant SENP7, Z-RLRGG-aminoluciferin luminescence, 40 min. 330,000 tested, 1.5% active;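 active = inhibition above about 50% at the single test dose, limit read from the data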;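 note: plate controls were DMSO with enzyme for no effect and no enzyme buffer wells for full effect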
# Target sequence (Q9BQF6 706-1050 limits assumed): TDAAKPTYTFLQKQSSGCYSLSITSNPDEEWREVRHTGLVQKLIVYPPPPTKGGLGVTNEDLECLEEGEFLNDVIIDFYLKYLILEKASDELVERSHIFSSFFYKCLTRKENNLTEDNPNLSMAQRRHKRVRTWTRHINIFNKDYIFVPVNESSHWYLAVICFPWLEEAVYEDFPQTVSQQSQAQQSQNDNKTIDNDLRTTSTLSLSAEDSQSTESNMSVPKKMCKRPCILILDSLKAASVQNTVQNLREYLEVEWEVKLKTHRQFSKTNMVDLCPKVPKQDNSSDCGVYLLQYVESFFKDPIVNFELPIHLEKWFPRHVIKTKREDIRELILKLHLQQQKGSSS
# HSP90 refold inh: blocks HSP90-mediated luciferase refolding in reticulocyte lysate; AID 1789; 290,000 tested, 0.91% active; Rabbit reticulocyte lysate, luciferase refolding luminescence, 3 h; inhibition, % at 5.6 µM;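 active = inhibition above the screen-wide mean plus 3 SD, computed separately per campaign, cut at about 16% in these data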;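 note: 0% = DMSO wells and 100% = 60 µM geldanamycin wells; inhibitors lower the luminescence because luciferase stays unfolded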
# Platelet DG rel: modulates dense granule release in human platelets; human platelet-rich plasma, SFLLRN dense granule ATP release, luminescence; inhibition, %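 (compounds screened at 7.5 µM in platelet-rich plasma)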; 300,000 tested, 0.22% active; AID 1663;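 active = mean replicate score, as percent of positive control, at or above 50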
# HSP90 inh confirm: HSP90 inhibition, confirmation assay. shares compounds with HSP90 refold inh. rabbit reticulocyte lysate, luciferase refolding luminescence, 3 h. inhibition, % at 5.9 µM. 2,300 tested, 64% active. AID 1846; in the data active = inhibition above about 18%;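 note: 0% = vehicle wells and 100% = reference inhibitor wells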
# luciferase ctr: firefly luciferase inhibition, HSP90 counter-screen; 2,300 tested, 48% active; AID 1847; inhibition, % at 5.9 µM; shares compounds with HSP90 refold inh; purified native firefly luciferase, luminescence;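 active = inhibition above the mean inhibition of all tested sample wells plus 3 SD, cut at about 10% in these data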;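 note: 0% = DMSO with luciferase and 100% = wells lacking luciferase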
# SENP8 conf: human SENP8 inhibition, confirmed. shares compounds with SENP7 block. Recombinant SENP8, Z-RLRGG-aminoluciferin luminescence, 60 min. inhibition, % at 12.5 µM. 6,200 tested, 40% active;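 active = mean inhibition across replicates above about 50%, limit read from the data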
# SENP6 conf: confirmation of human SENP6 protease inhibitors; shares compounds with SENP7 block; recombinant SENP6, Z-RLRGG-aminoluciferin luminescence; inhibition, % at 12.5 µM; 6,200 tested, 58% active
# SENP7 conf: confirmation of human SENP7 protease inhibitors; shares compounds with SENP7 block; recombinant SENP7, Z-RLRGG-aminoluciferin luminescence, 40 min; inhibition, % at 12.5 µM; 6,200 tested, 69% active; AID 488917
# Casp3 select: caspase-3 inhibition (SENP selectivity assay) | AID 488918 | purified caspase-3, Z-DEVD-aminoluciferin luminescence, 60 min | shares compounds with SENP7 block | inhibition, % at 12.5 µM | 6,200 tested, 60% active;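 active = mean inhibition above about 50%, limit read from the data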;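 note: plate controls were enzyme with DMSO for no effect and wells without caspase-3 for full effect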
# Luc interf: luminescence interference (SENP counter-screen); 6,200 tested, 39% active; shares compounds with SENP7 block; Pre-incubated SENP8/Z-RLRGG-aminoluciferin, luciferase luminescence interference; AID 488919; inhibition, % at 12.5 µM;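 active = mean inhibition above about 50% when retested at one dose, limit read from the data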;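 note: plate controls were DMSO wells with completed reaction for no effect and substrate without enzyme for full effect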
# * hit, by the source's call; / = no result given.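 Rule for the calls, unless noted: active = mean inhibition above about 50% in the one-dose retest (limit read from the data); inactive = the rest.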
SMILES,SENP6 block,SENP8 block-1,SENP8 block-2,SENP7 block,HSP90 refold inh,Platelet DG rel,HSP90 inh confirm,luciferase ctr,SENP8 conf,SENP6 conf,SENP7 conf,Casp3 select,Luc interf
Oc1ccc(Cl)cc1CNc1cccc2cccnc12,83.7*,34.9,88.3*,64.8*,26.6*,-3.3,3.2,-4.4,-7.1,18.1,5.1,4.3,5.9
CC1(C(=O)NS(=O)(=O)c2cccc(Cl)c2)CCN1C(=O)C1(c2ccc(Cl)cc2)CCC1 (stereo unspecified),/,18.9,/,/,/,/,/,/,/,/,/,/,/
COc1cccc(CNc2cccc3cccnc23)c1O,78.7*,32.6,80.3*,66.3*,20.3*,-4.1,-11.1,-30.2,-5.9,11.4,16.4,2.0,14.1
CCOC(=O)Cc1ccc(Nc2nc3cc(-c4ccccc4C)sc3c(=O)n2C)cc1,/,-71.3,/,/,/,/,/,/,/,/,/,/,/
Cc1ccc2c(c1)sc(=NC(=O)c1cccs1)n2C,92.8*,-409.3,95.4*,99.6*,27.6*,12.9,83.9*,79.7*,29.3,75.4*,99.4*,95.0*,43.2
CN1C[C@H]2CON(C)[C@H]2C[C@H]1c1cccc(N2CCOCC2)c1,/,6.0,/,/,/,/,/,/,/,/,/,/,/
O=[N+]([O-])c1ccccc1COc1ccc(Cl)c2cccnc12,82.8*,8.9,71.7*,92.6*,21.4*,5.3,48.4*,31.5*,50.5*,51.5*,72.7*,74.5*,15.8
CCOCC(=O)Nc1nc2ccc(S(C)(=O)=O)cc2s1,-2.4,17.2,1.8,3.8,6.7,6.1,/,/,/,/,/,/,/
COc1ccc(-n2c(C)nnc2SCC(=O)Nc2ccccc2F)cc1,-5.6,4.0,-1.7,-1.0,-2.1,2.3,/,/,/,/,/,/,/
CCc1ccc(C(=O)Cn2ccsc2=N)cc1,78.6*,2.6,74.9*,80.7*,21.2*,/,11.1,-8.2,58.4*,53.5*,84.2*,65.5*,74.3*
CCC(CC)C1C(C#N)=C(N)Oc2n[nH]c(C)c21 (stereo unspecified),-11.6,10.4,-3.4,-3.0,4.3,2.9,/,/,/,/,/,/,/
Cc1cc(C(=O)COC(=O)c2ccc3c(c2)OCO3)c(C)n1Cc1cccs1,-68.7,4.6,-2.7,-5.2,8.0,-0.8,/,/,/,/,/,/,/
Cc1cc(C(=O)Nc2cccnc2)no1,-13.3,12.5,-0.5,-6.9,1.3,0.2,/,/,/,/,/,/,/
O=C(c1cc(-c2ccc(Cl)cc2Cl)on1)N1CCCCCC1,73.1*,6.2,55.5*,54.4*,18.8*,7.4,34.0*,18.4*,62.5*,60.4*,82.4*,46.1,45.3
CC(=O)Nc1ccc(NC(=O)Oc2ccccc2)cc1,-11.6,-49.1,-1.1,4.5,1.2,5.5,/,/,/,/,/,/,/
O=C(c1cc(-c2ccc(Cl)cc2Cl)on1)N1CCCC1,87.3*,9.6,78.4*,75.3*,37.0*,13.6,55.5*,57.1*,-7.6,44.6,50.6*,30.5,48.4
Cc1noc(C)c1C(=O)N(CC(C)C)c1nc2ccccc2s1,-20.2,0.3,-3.4,-1.5,2.2,-13.7,/,/,/,/,/,/,/
Cc1ccc(CNc2nc3ccccc3s2)s1,85.3*,22.1,75.8*,87.3*,35.9*,4.7,67.9*,61.1*,73.2*,71.5*,92.2*,71.4*,34.4
Nc1ccc2nc(-c3ccccc3)sc2c1,97.7*,-288.9,96.4*,98.1*,36.9*,64.0*,72.2*,67.7*,98.3*,99.6*,102.7*,98.0*,96.6*

# Assay outcomes (PubChem BioAssay)
